An excerpt weighted towards active compounds, which were near 10% of everything screened.
PTEN del growth: growth suppression of PTEN-null HCT116, primary screen, cell-based, CellTiter-Glo; HCT116 PTEN-null viability, 60 h; hits give low values; viability, % at 10 µM; 1.2% of 140,000 active;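 active = viability at or below a set limit, 4 SD under the median of all tested compounds, cut at about 3.7% in these data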;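 also: PTEN knockout HCT116 line with beta catenin targeted HCT116 as companion control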
Lmaj promast: Leishmania major promastigote growth inhibition, primary screen | 9% of 200,000 active | inhibition, % at 10 µM | Leishmania major promastigotes, resazurin fluorescence viability | AID 1063, 2008; in the data active = inhibition above about 50%;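 also: promastigotes grown with compound for 44 hours at 28 °C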
Insulin prom inh: inhibitors of insulin promoter-driven GFP, primary screen, imaging, TRM-6 cells (human fetal islet line), eGFP reporter, cell count | reporter expression induced with tamoxifen | inhibition, % at 2 µM | 0.9% of 130,000 active | AID 1273, 2008;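 active = inhibition above the mean plus 3 SD, with well images judged a real hit on visual review, cut at about 60% in these data, passing the limit was not always enough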
p97 inhibitor: inhibitors of human p97 ATPase, primary screen, biochemical; recombinant p97 ATPase, Kinase-Glo ATP luminescence, 3 h; inhibition, % at 8 µM; 0.42% of 220,000 active; AID 1481, 2009; in the data active = inhibition above about 15%;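 also: 0% = DMSO vehicle and 100% = wells lacking enzyme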
ROMK mod: ROMK potassium channel modulators, primary screen, cell-based, thallium flux, MLSMR library; ATP-sensitive inward rectifier potassium channel 1 (Homo sapiens), P48048; Tet-inducible ROMK, thallium flux fluorescence; actives lie on both sides; B-score at 10 µM; 2% of 130,000 active;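 active = signal ratio slope over the read window, or its plate-corrected B-score, at least 3 SD from the plate mean, either direction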;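 also: B-score of the F/F0 ratio slope over 7 to 12 s after thallium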
HCT116 bCat-KO: primary screen for growth suppressors in beta-catenin knockout HCT116 cells (colon tumor, human). HCT116 beta-catenin knockout viability, CellTiter-Glo, 60 h; hits give low values. viability, % at 10 µM. 1.5% of 140,000 active;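 active = viability at or under a set limit, the compound median less 4 SD, cut at about 6% in these data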;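 also: 0% = Hyamine 1622 control at 20 µM and 100% = untreated cell control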
p97 inh conf: p97 ATPase inhibitors, retest, confirmation, biochemical. 44% of 760 active. recombinant p97 ATPase, Kinase-Glo ATP luminescence. inhibition, % at 8 µM. shares compounds with p97 inhibitor. AID 1517, 2009;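 active = percent inhibition of p97 ATPase above a set limit, the primary screen's mean plus 3 SD, cut at about 15% in these data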;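 also: 0% = DMSO wells and 100% = wells lacking p97 protein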
Active calls of the source: *; x = no result given; ! = a repeat was not active.

SMILES	PTEN del growth	Lmaj promast	Insulin prom inh	p97 inhibitor	ROMK mod	HCT116 bCat-KO	p97 inh conf
C/C(=N\NC(=O)c1cccnc1)c1ccc(OC2OCCOC2Oc2ccc(/C(C)=N/NC(=O)c3cccnc3)cc2)cc1 (centres undefined)	x	0	x	-3	0.89	x	x
Cc1ccc(OCC(=O)NC(=S)Nc2ccc(Br)cn2)cc1C	x	-9	x	2	0.63	x	x
Cc1ccc(C(=O)NC2(O)C(=O)c3ccccc3C2=O)cc1C	x	x	x	26*	-1.3	x	26*
Cc1ccc(-n2c(C)nn(-c3ncc(C(F)(F)F)cc3Cl)c2=O)cc1	94	-8	64	1	x	104	x
CSc1nc(N(CCO)CCO)c2sc3nc(-c4ccco4)c4c(c3c2n1)CCC4	79	3	0	20*	0.98	83	15
Cn1cccc1CC(=O)NNC(=S)Nc1ccc(Cl)cc1	93	-5	21	0	0.89	88	x
CCCn1nc([N+](=O)[O-])c(C(C#N)c2nc3ccccc3s2)c(Cl)c1=O (centres undefined)	42	2	16	17*	-0.79	34	21*
Cc1nnc(SCC(=O)NC(=O)Nc2ccc3c(c2)OCCO3)n1N	x	x	x	10	x	x	x
Cc1ccc(C(=O)c2c(C)oc3c2C(=O)C(=O)c2ccccc2-3)cc1	1.1*	100*	-11	22*	x	0.8*	20*
COc1ccc(N2CCN(C(=O)CSc3nnc(NC(=O)C4CC4)s3)CC2)cc1	x	-2	x	-4	x	x	x
CC(=O)c1ccc2c(c1)C1C=CCC1C(C(=O)O)N2 (centres undefined)	x	0	19	20*	0.7	x	30*
CCn1c(/C=C/N(C(C)=O)c2ccccc2)[n+](CCCS(=O)(=O)[O-])c2cc(Cl)c(Cl)cc21	x	0	-37	18*	0.61	x	5
CCOc1cc(NC2CS(=O)(=O)CC2O)c(OCC)cc1NC(=O)c1ccccc1 (centres undefined)	96	35	14	-1	-0.44	96	x
COc1ccc(OC)c(C(c2nnnn2Cc2ccccc2)N2CCN(C3CCCCC3)CC2)c1 (centres undefined)	71	7	-52	-7	x	80	x
Cc1cccc(NC(=O)c2c(O)c3cccc4c3n(c2=O)CC4)c1	x	3	-8	5	x	x	x
Cc1c(NS(=O)(=O)c2ccc(S(=O)(=O)c3ccccc3)s2)c(=O)n(-c2ccccc2)n1C	x	x	x	16*	x	x	17*
Brc1ccc(-c2cn3nc4c(nc3n2)CCCC4)cc1	86	42	0	0	-1.8	91	x
COc1ncnc2c1oc1ccccc12	x	-3	21	-6	-0.0067	x	x
O=c1c(O)cccc2cc(O)c(O)c(O)c12	x	x	x	38*	x	x	45*
O=C(O)c1ccccc1C(=O)NCc1cccnc1	103	-4	x	0	0.81	100	x
O=C(Nc1nnc(-c2cccs2)s1)c1cccc(F)c1	x	0	20	9	0.6	x	x
COc1cnc(-c2ccccn2)nc1Sc1c(Cl)cccc1Cl	19	47	x	-1	x	19	x
CCC1CCCCN1CCCNC(=O)C1CCN(S(=O)(=O)N2CCCCC2)CC1 (centres undefined)	114	5	-215	-4	0.25	94	x
COc1cc(/C=c2\sc3n(c2=O)C(c2ccccc2)C(c2ccccc2)=NN=3)ccc1O (centres undefined)	63	40	-24	16*	x	91	9
O=C(O)c1cccc(Nc2ncnc3ccc(Br)cc23)c1	x	x	x	17*	x	x	21*
SMILES	PTEN del growth	Lmaj promast	Insulin prom inh	p97 inhibitor	ROMK mod	HCT116 bCat-KO	p97 inh conf
COc1ccc(C(=O)O)cc1S(=O)(=O)NC(C)C	x	x	x	-3	x	x	x
CC(C)N(C(=O)COC(=O)[C@H](C)NC(N)=O)c1ccccc1	x	-3	x	15*	1.1	x	3
CCOc1cc(CNCC2CCCN2CC)cc(Cl)c1OC (centres undefined)	x	2	-345	12	-0.16	x	x
CC1=NN(c2ccc(C)cc2C)C(=O)C1C(c1cccc(O)c1)C1C(=O)N(c2ccc(C)cc2C)N=C1C (centres undefined)	89	56*	24	23*	0.18	91	6
CC1CCCC(NCC(O)COC(c2ccc(F)cc2)c2ccc(F)cc2)C1C (centres undefined)	x	100*	x	15*	0.024	x	8
O=C(Nc1cccc(F)c1)c1c(O)c2cccc3c2n(c1=O)CCC3	x	-3	-7	18*	-0.21	x	8
O=C(O)CSc1c(-c2ccccc2)[nH]c2ccccc12	103	-1	60	16*	x	94	17*
Cc1[nH][nH]c(=O)c1C(c1ccc(-c2ccc(Cl)c(C(=O)O)c2)o1)c1c(C)[nH][nH]c1=O	x	-5	x	16*	1.2	x	35*
O=C(Nc1nnc(SCc2ccc(F)cc2)s1)c1ccc2c(c1)C(=O)N(c1ccccc1Cl)C2=O	x	-12	x	3	1.2	x	x
Cc1ccc(NCC(=O)c2ccccc2)cc1Cl	82	48	-47	0	x	92	x
CN(C)CCNC(=O)C(c1ccccc1)c1ccccc1	x	x	x	2	x	x	x
C[C@H]1C=C(C(=O)NCc2ccccc2)O[C@@H](OCc2ccc(CO)cc2)C1	x	0	x	3	x	x	x
COc1ccccc1N1CCN(/N=C/c2c(C)nn(-c3ccccc3)c2C)CC1	94	-2	-30	-3	x	94	x
C=CCc1ccc(OCC(O)COc2ccc(CC=C)cc2OC)c(OC)c1	64	12	-23	-11	1.2	68	x
O=[N+]([O-])c1c(NCc2ccco2)ccc2nonc12	x	x	x	18*	x	x	9
Brc1ccc2[nH]c3nc(SCCN4CCOCC4)nnc3c2c1	x	-2	45	17*!	0.72	x	7
O=S(=O)(Nc1ccc(-c2csc(-c3ccccc3)n2)cc1)c1ccc(F)cc1	85	5	7	2	x	85	x
O=C(Oc1ccc2ccccc2c1)c1ccco1	97	5	x	2	-1.1	96	x
Cc1c(O)ccc(C(=O)CN2CCN(Cc3ccc4c(c3)OCO4)CC2)c1O	83	34	x	16*	0.21	95	8
COc1cc(CNc2ccc(O)cc2)cc(Br)c1OCc1ccccc1F	79	4	x	15*	x	83	5
Cc1cc(OC(=O)c2ccc(S(=O)(=O)N(C)C)cc2)c([N+](=O)[O-])c(=O)[nH]1	x	-6	-100	16*	0.077	x	6
O=C(NNc1ccccc1)/C(=C\c1cccnc1)NC(=O)c1ccccc1	x	x	x	1	x	x	x
CC1CCc2nc(N)c(C#N)c(-c3cccnc3)c2C1 (centres undefined)	99	-6	x	26*	x	89	5
Cn1c(=NC(=O)CCl)sc2ccccc21	5	84*	-186	20*	x	5.1*	22*
